PubChem BioAssay (Tox21)
“And” between values parts separate entries of the source, which are not always exact repeats. Equal entries are not always repeated. Inconclusive results are not listed. Entries that show only a call come without a potency. More than one record can exist for a structure, and the calls need not agree. The source made the active and inactive calls. Calls follow the shape of the dose curve; as a rule, active = well fitted inhibition curve with a large enough effect in the signal ratio in the repeat runs; inconclusive = weak or mixed curves, or effect the other way; inactive = flat fitted curve, though single readings scatter; the % refers to the signal ratio.
Potency is read from the fitted curve at half-maximal effect.

Assay: qHTS assay for small molecule disruptors of the mitochondrial membrane potential (AID 720635)
Details: HepG2 mitochondrial membrane potential, Mito-MPS dye ratio; series mostly up to 83.2 µM
Source text: U.S. Tox21 Program National Center for Advancing Translational Sciences [NCATS] NIH Chemical Genomics Center [NCGC] U.S. Environmental Protection Agency [EPA] National Institutes of Environmental Health Sciences [NIEHS] National Toxicology Program [NTP] U.S. Food and Drug Administration [FDA] Tox21 Assay Overview: Mitochondrial membrane potential (MMP), one of the parameters for mitochondrial function, is generated by mitochondrial electron transport chain that creates an electrochemical gradient by a series of redox reactions. This gradient drives the synthesis of ATP, a crucial molecule for various cellular processes. Measuring MMP in living cells is commonly used to assess the effect of chemicals on mitochondrial function. […] The dye accumulates in the mitochondria of healthy cells as aggregates, with red fluorescence. The mitochondrial potential collapses and the dye can no longer accumulate in the mitochondria and remains in the cytoplasm in monomers, with green fluorescence.
Tox21 Assay Protocol Summary: 2,000 HepG2 cells in 5 uL/well were dispensed into black, clear-bottom 1536-well plates using a Multidrop Combi (Thermo Scientific) dispenser. The assay plates were incubated overnight at 37C to allow cells to attach to the wells, followed by the transfer of 23 nL compound or DMSO vehicle by a pin tool (Kalypsys). The plates were incubated for 1 hr at 37C and 5% CO2, followed by the addition of 5 uL of 2X Mito-MPS dye (BD Biosciences) into each well using Flying Reagent Dispenser (Aurora Discovery) and then following 30 min incubation at 37C. Fluorescence intensity (490nm excitation and 535nm emission for monomers; and 540nm excitation and 590nm emissions for aggregates) was measured using an Envision plate reader.
With `Cc1ccc(N)c([N+](=O)[O-])c1` the Potency was 54.5 µM (active).
In the case of `[Na+]`, the Potency is reported as “inactive”.
With `c1ccc2c(c1)ccc1cc3c(ccc4ccccc43)cc12` the Potency was “inactive”.
In the case of `COc1cc([C@H]2Oc3cc([C@H]4Oc5cc(O)cc(O)c5C(=O)[C@@H]4O)ccc3O[C@@H]2CO)ccc1O`, the Potency is reported as 29.8 µM (active) and 21.6 µM (active).
In the case of `CC(=O)Oc1ccc(C(c2ccc(OC(C)=O)cc2)c2ccccn2)cc1`, the Potency is reported as 6.68 µM (active) and 21.6 µM (active).
In the case of `NC[C@H](O)c1ccc(O)c(O)c1`, the Potency is reported as “inactive”.
In the case of `O=S1(=O)CCCO1`, the Potency is reported as “inactive”.
In the case of `CCCCCCCCCCC(CO)CCCCCCCC` (stereo not given), the Potency is reported as “inactive”.
With `O=Cc1ccccc1C=O` the Potency was 21.1 µM (active) and 30.6 µM (active).
With `Nc1ccc(N)c(Cl)c1` the Potency was 3.85 µM (active) and 27.3 µM (active).
With `Nc1cc([N+](=O)[O-])ccc1C(=O)O` the Potency was 38.6 µM (active).
For `O=C1CCc2ccccc2O1`, the Potency was “inactive”.
With `Cc1ccc(C(C)(C)C)c(O)c1` the Potency was 26.4 µM (active) and 17.2 µM (active).
With `Cc1ccc(S(=O)(=O)O)cc1C` the Potency was “inactive”.
For `CC(C)[N+](C)(CCOC(=O)C1c2ccccc2Oc2ccccc21)C(C)C`, the Potency was “inactive”.
In the case of `Cc1ccc(/C(=C\CN2CCCC2)c2ccccn2)cc1`, the Potency is reported as “inactive”.
With `C=C[C@@]1(C)CC(=O)[C@]2(O)[C@@]3(C)[C@@H](O)CCC(C)(C)[C@@H]3[C@H](O)[C@H](OC(C)=O)[C@@]2(C)O1` the Potency was 26.6 µM (active).
In the case of `c1ccc2c(c1)[nH]c1ccccc12`, the Potency is reported as 19 µM (active) and 21.7 µM (active).
With `C1COCCN1` the Potency was “inactive”.
With `C=CC(=O)OCCCC` the Potency was “inactive”.
In the case of `Cc1ccc([N+](=O)[O-])c(C)c1`, the Potency is reported as “inactive”.
In the case of `CCCCCCCCCCCCCO`, the Potency is reported as “inactive”.
With `CCCCCCCCCCCCO` the Potency was “inactive”.
With `Brc1nc2ccccc2s1` the Potency was “inactive”.
With `Oc1c(Cl)ccc(Cl)c1Cl` the Potency was 4.32 µM (active) and 61.1 µM (active).
In the case of `O=[Se](O)O`, the Potency is reported as 8.64 µM (active) and inactive.
In the case of `C1CN(SSN2CCOCC2)CCO1`, the Potency is reported as 61.1 µM (active).
With `C[C@]12C=CC(=O)C=C1CC[C@H]1[C@@H]3C[C@@H](O)[C@](O)(C(=O)CO)[C@@]3(C)C[C@H](O)[C@@]12F` the Potency was “inactive”.
With `C=C1C[C@H]2[C@@H]3C=C(C)C4=CC(=O)CC[C@]4(C)[C@H]3CC[C@]2(C)[C@@]1(OC(C)=O)C(C)=O` the Potency was “inactive”.
With `COc1ccc(-c2coc3cc(O)cc(O)c3c2=O)cc1` the Potency was 3.09 µM (active) and 6.86 µM (active).
With `C[C@]12CC[C@@H]3c4ccc(O)cc4CC[C@H]3[C@@H]1CC[C@@H]2O` the Potency was 26.6 µM (active) and 30.6 µM (active) and 17.2 µM (active).
With `CC(=O)Nc1ccc2c(c1)Cc1cc(NC(C)=O)ccc1-2` the Potency was “inactive”.
In the case of `C[N+](C)(C)CCO`, the Potency is reported as “inactive”.
For `c1ccc2cc3ccccc3cc2c1`, the Potency was 5.01 µM (active) and 34.4 µM (active).
With `CN(C)/N=N/c1nc[nH]c1C(N)=O` the Potency was “inactive”.
In the case of `CC(C)(Oc1ccc(Cl)cc1)C(=O)O`, the Potency is reported as “inactive”.
For `COC(=O)CC(=O)OC`, the Potency was “inactive”.
In the case of `CC(C)=CCO`, the Potency is reported as “inactive”.
For `NCCOCCO`, the Potency was “inactive”.
In the case of `COc1ccc(C(=O)c2ccccc2O)c(O)c1`, the Potency is reported as 8.04 µM (active) and 8.61 µM (active).
